The sample as a whole holds a higher share of the strongest signals than the screen did.
What was measured:
Test in all cases: glycan array binding signal (z-score within array); higher = stronger binding
Settings in all cases: glycan notation: IUPAC condensed, linker removed
[1] = biological target: Fuc(a1-2)Gal6S(b1-4)Glc6S
In short: (§1)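 The binding signal is a Z-score computed within each array. Data were drawn from 3228 arrays in the Consortium for Functional Glycomics database, restricted to those with a known protein sequence. Scores were averaged over arrays of the same protein sequence at different concentrations or buffers, and over linkers, and negative values can be taken as non-binding.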

[2] = biological target: Fuc(a1-2)[Gal(a1-3)]Gal
In short: as §1

[3] = biological target: Fuc(a1-3)[Gal(b1-4)]GlcNAc
In short: as §1

[4] = biological target: Gal(a1-3)Gal(b1-3)[Fuc(a1-4)]GlcNAc(b1-2)Man(a1-3)[Gal(a1-3)Gal(b1-3)[Fuc(a1-4)]GlcNAc(b1-2)Man(a1-6)]Man(b1-4)GlcNAc(b1-4)GlcNAc
In short: as §1

[5] = biological target: Gal(a1-3)Gal(b1-4)[Fuc(a1-3)]GlcNAc(b1-2)Man(a1-3)[Gal(a1-3)Gal(b1-4)[Fuc(a1-3)]GlcNAc(b1-2)Man(a1-6)]Man(b1-4)GlcNAc(b1-4)GlcNAc
In short: as §1

[6] = biological target: Gal(b1-3)GlcNAc(a1-6)Gal(b1-4)GlcNAc
In short: as §1

[7] = biological target: Gal(b1-3)[Fuc(a1-4)]GlcNAc(b1-3)Gal(b1-3)[Fuc(a1-4)]GlcNAc
In short: as §1

[8] = biological target: Gal(b1-4)GalNAc(b1-3)[Fuc(a1-2)]Gal(b1-4)GlcNAc
In short: as §1

[9] = biological target: Gal(b1-4)GlcNAc
In short: as §1

[10] = biological target: Gal(b1-4)GlcNAc(b1-2)Man(a1-3)Man(b1-4)GlcNAc(b1-4)GlcNAc
In short: as §1

[11] = biological target: Gal(b1-4)GlcNAc(b1-2)[Gal(b1-4)GlcNAc(b1-4)]Man(a1-3)[Gal(b1-4)GlcNAc(b1-2)Man(a1-6)]Man(b1-4)GlcNAc(b1-4)GlcNAc
In short: as §1

[12] = biological target: GlcA(b1-3)GlcNAc
In short: as §1

[13] = biological target: GlcNAc(a1-4)Gal(b1-4)GlcNAc(b1-3)Gal(b1-4)[Fuc(a1-3)]GlcNAc(b1-3)Gal(b1-4)[Fuc(a1-3)]GlcNAc
In short: as §1

[14] = biological target: Man(a1-2)Man(a1-2)Man(a1-3)Man
In short: as §1

[15] = biological target: Man(a1-2)Man(a1-6)[Man(a1-3)]Man(a1-6)[Man(a1-2)Man(a1-2)Man(a1-3)]Man(b1-4)GlcNAc(b1-4)GlcNAc
In short: as §1

[16] = biological target: Man(a1-3)[Man(a1-6)]Man(a1-6)[Man(a1-3)]Man(b1-4)GlcNAc(b1-4)GlcNAc
In short: as §1

[17] = biological target: Neu5Ac(a2-3)Gal(b1-4)[Fuc(a1-3)]GlcNAc(b1-3)GalNAc
In short: as §1

[18] = biological target: Neu5Ac(a2-3)Gal6S(b1-4)GlcNAc
In short: as §1

[19] = biological target: Neu5Ac(a2-3)Gal6S(b1-4)[Fuc(a1-3)]GlcNAc
In short: as §1

[20] = biological target: Neu5Ac(a2-3)[GalNAc(b1-4)]Gal(b1-4)Glc
In short: as §1

[21] = biological target: Neu5Ac(a2-6)Gal
In short: as §1

[22] = biological target: Neu5Ac(a2-6)Gal(b1-4)GlcNAc(b1-3)Gal(b1-4)GlcNAc
In short: as §1

[23] = biological target: Neu5Ac(a2-6)Gal(b1-4)GlcNAc(b1-3)Gal(b1-4)[Fuc(a1-3)]GlcNAc(b1-3)Gal(b1-4)[Fuc(a1-3)]GlcNAc
In short: as §1

[24] = biological target: Neu5Ac(a2-6)GlcNAc(b1-4)GlcNAc
In short: as §1

[25] = biological target: Neu5Ac(a2-8)Neu5Ac(a2-3)Gal(b1-4)Glc
In short: as §1

[26] = biological target: Neu5Ac9Ac(a2-3)Gal(b1-4)GlcNAc
In short: as §1

B1: PEB4 (Campylobacter jejuni), A1VYV6 (protein)
chain: MKKFSLVAAALIAGVALNVNAATVATVNGKSISDAEVSEFFAPMLRGQDFKTLPDNQKKALIQQYIMQDLILQDAKKQNLEKDPLYTKELDRAKDAILVNVYQEKILNTIKIDAAKVKAFYDQNKDKYVKPARVQAKHILVATEKEAKDIINELKGLKGKELDAKFSELAKEKSIDPGSKNQGGELGWFDQSTMVKPFTDAAFALKNGTITTTPVKTNFGYHVILKENSQAKGQIKFDEVKQGIENGLKFEEFKKVINQKGQDLLNSAKVEYK
**Q.** For B1, which “glycan array binding signal (z-score)” value [1] is on record?
**A.** The value was 0.571.

**Q.** What about the “glycan array binding signal (z-score)” value [2] of the same binder?
**A.** The value was -0.517.

**Q.** And the “glycan array binding signal (z-score)” value [3]?
**A.** The value was -0.387.

**Q.** And the “glycan array binding signal (z-score)” value [4]?
**A.** Its value is 3.83.

**Q.** What about the “glycan array binding signal (z-score)” value [5] of the same binder?
**A.** Its value is 2.12.

**Q.** What about the “glycan array binding signal (z-score)” value [6] of the same binder?
**A.** Its value is 2.54.

**Q.** What about the “glycan array binding signal (z-score)” value [7] of the same binder?
**A.** The value was 2.99.

**Q.** What about the “glycan array binding signal (z-score)” value [8] of the same binder?
**A.** Its value is -0.25.

**Q.** And the “glycan array binding signal (z-score)” value [9]?
**A.** The value was -0.852.

**Q.** And the “glycan array binding signal (z-score)” value [10]?
**A.** Its value is -0.258.

**Q.** And the “glycan array binding signal (z-score)” value [11]?
**A.** Its value is 2.58.

**Q.** And the “glycan array binding signal (z-score)” value [12]?
**A.** The value was 0.752.

**Q.** What about the “glycan array binding signal (z-score)” value [13] of the same binder?
**A.** Its value is 4.35.

**Q.** What about the “glycan array binding signal (z-score)” value [14] of the same binder?
**A.** Its value is 2.37.

**Q.** And the “glycan array binding signal (z-score)” value [15]?
**A.** The value was 0.969.

**Q.** What about the “glycan array binding signal (z-score)” value [16] of the same binder?
**A.** Its value is -0.553.

**Q.** What about the “glycan array binding signal (z-score)” value [17] of the same binder?
**A.** Its value is 5.24.

**Q.** And the “glycan array binding signal (z-score)” value [18]?
**A.** The value was 1.6.

**Q.** And the “glycan array binding signal (z-score)” value [19]?
**A.** The value was 2.8.

**Q.** And the “glycan array binding signal (z-score)” value [20]?
**A.** Its value is -1.19.

**Q.** And the “glycan array binding signal (z-score)” value [21]?
**A.** Its value is 0.075.

**Q.** What about the “glycan array binding signal (z-score)” value [22] of the same binder?
**A.** Its value is -0.672.

**Q.** What about the “glycan array binding signal (z-score)” value [23] of the same binder?
**A.** The value was -0.544.

**Q.** What about the “glycan array binding signal (z-score)” value [24] of the same binder?
**A.** Its value is -0.701.

**Q.** And the “glycan array binding signal (z-score)” value [25]?
**A.** The value was -0.705.

**Q.** What about the “glycan array binding signal (z-score)” value [26] of the same binder?
**A.** The value was -1.05.
